ELG1 genotox: inducers of genotoxicity in HEK293T ELG1-luciferase cells. HEK293T ELG1-luciferase reporter, luminescence, 16 h. Potency, µM (series often up to 46 µM), usual class: activators. hit rate 1.3% among 330,000. AID 504466; further: nearly all actives have a fitted effect of over 60% in size
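HEK293T cells expressing luciferase-tagged ELG1 were exposed to compound or DMSO vehicle for 16 hr at 37 °C and 5% CO2. Luciferase activity was then measured with ONE-Glo after 30 min at room temperature.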
Rab9 promoter act: activators of Rab9 promoter. Huh7 Rab9 promoter-luciferase reporter, luminescence, 24 h. Potency, µM (top dose mostly 9.22 µM), most hits filed as activators. hit rate 2.8% among 320,000. AID 485297; further: nearly all actives have a fitted effect of over 60% in size
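Luminescence read-out: Huh7 cells stably expressing Rab9-luciferase, treated 24 h with compound at 37 °C, then lysed with luciferase reagent for 10 min at ambient before reading.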
SMN2 splice up: enhancers of SMN2 splice variant expression; hit rate 2.8% among 210,000; Potency, µM (titrated, usually from 46.1 µM), most hits filed as activators; AID 1458; HEK293 SMN2-luciferase splicing reporter, luminescence, 30-36 h; further: nearly all actives have a fitted effect of over 55% in size
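HEK293 cells carry an SMN2 […]–luciferase reporter in which exon 7 inclusion puts luciferase in frame. Cells were plated 10-12 h before compound addition, then incubated 30-36 h at 37C. ONE-Glo luminescence was read; sodium butyrate at 4.5 mM final served as control.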
Luc counter: counter-screen: inhibitors of Kinase-Glo firefly luciferase; Q27757; Kinase-Glo luciferase, ATP luminescence, 8 min; Potency, µM (top dose mostly 38.3 µM), usual class: inhibitors; hit rate 0.28% among 200,000; AID 1379; further: nearly all actives have a fitted effect of over 60% in size
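Substrate mix (final 50 mM imidazole pH 7.2, 50 mM KCl, 7 mM MgCl2, 10 uM ATP, 0.01% Tween 20, 0.05% BSA) plus pin-tool compound, then Kinase-Glo detection mix; 8 min ambient, luminescence read.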
FLuc counter: firefly luciferase modulation, counter-screen for miR-21 project; P08659; hit rate 6.9% among 360,000; Potency, µM (highest dose often 57.5 µM), actives largely listed as inhibitors; purified FLuc, Km substrates, luminescence inhibition; further: nearly all actives have a fitted effect of over 55% in size
Target sequence (P08659 whole entry, looked up): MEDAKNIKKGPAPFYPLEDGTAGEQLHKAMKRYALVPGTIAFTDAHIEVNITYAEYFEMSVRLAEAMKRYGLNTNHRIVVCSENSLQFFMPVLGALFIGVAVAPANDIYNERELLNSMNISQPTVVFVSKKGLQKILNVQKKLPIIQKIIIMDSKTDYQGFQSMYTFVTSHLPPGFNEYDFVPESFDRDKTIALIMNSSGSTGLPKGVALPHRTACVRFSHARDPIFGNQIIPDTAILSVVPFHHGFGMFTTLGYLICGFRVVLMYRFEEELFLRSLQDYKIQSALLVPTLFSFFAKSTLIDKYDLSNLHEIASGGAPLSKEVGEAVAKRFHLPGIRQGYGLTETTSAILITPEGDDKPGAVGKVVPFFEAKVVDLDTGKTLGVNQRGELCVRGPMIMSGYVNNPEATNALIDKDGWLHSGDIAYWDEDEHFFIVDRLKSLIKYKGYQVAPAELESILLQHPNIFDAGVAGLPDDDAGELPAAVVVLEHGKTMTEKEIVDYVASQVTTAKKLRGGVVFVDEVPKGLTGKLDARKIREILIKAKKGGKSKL
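Purified P. pyralis luciferase (10nM final) with 10uM D-luciferin and 10uM ATP (Km levels) in 50mM Tris acetate pH 7.5, 10mM Mg acetate, 0.01% Tween-20, 0.05% BSA; qHTS 6-point titration, ~60 µM downward; luminescence read.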
NPC1 promoter act: activates the NPC1 promoter. Potency, µM (doses to about 9.22 µM), most hits filed as activators. Huh7 NPC1 promoter luciferase reporter, 24 h. hit rate 2.4% among 320,000; further: nearly all actives have a fitted effect of over 60% in size
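Luminescence read-out of NPC1 promoter-driven luciferase in stably transfected Huh7 cells; compounds delivered in DMSO and left 24 h at 37C, 5% CO2, qHTS titration format.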
A number is an active result; - = inactive; ? = inconclusive; . = not tested or not shown; [ ] = dose if it differs, or a comment. Compounds with a hit are over-represented: about 7.4% of the library has one in this group of screens. The call rests on the fitted dose curve; in most records, active means well fitted curve in the direction sought with a large enough effect; inconclusive means small, poorly fitted or top-dose-only effect, or another doubt; inactive means no such curve, though single readings can be large; an effect the other way counts as inactive or inconclusive.

SMILES	ELG1 genotox	Rab9 promoter act	SMN2 splice up	Luc counter	FLuc counter	NPC1 promoter act
CC(C)Cc1nnc(NC(=O)c2cc3c(s2)CCC3)s1	-	3.2µM	.	.	?	3.5µM
CN(CC(=O)O)Cc1c[nH]c2ccccc12	.	.	-[9.22 µM]	-[7.66 µM]	.	.
CCOc1ccc(CCNC(=O)Cn2nnc(-c3ccc(OC)c(OC)c3)n2)cc1OCC	.	.	-	.	-	.
O=C(/C=C/c1ccccc1Cl)N1CCCN(C(=O)/C=C/c2ccccc2Cl)CC1	-	-	-	-	19µM	-
COc1ccc(C(=O)N/N=C/c2cccc3cccnc23)cc1	-	-	-	-	7.6µM	-
Cc1cc(C)c2c(n1)sc1c(=O)n(CC(=O)c3ccccc3)cnc12	?	?	.	.	11µM	?
COc1ccc(Nc2nc(-c3sc(C)nc3C)cs2)cc1	-	-	.	.	15µM	-
CCCC(=O)N1CCc2cc(-c3nc(N)sc3C)ccc21	?	3.16µM	.	.	12µM	?
O=C(Nc1nc2cc3c(cc2s1)OCO3)c1cccc(N2C(=O)CCC2=O)c1	-	-	.	.	0.95µM	-
COc1cccc(-n2cc(-c3ccc(F)cc3)[nH]c2=S)c1	?	0.32µM	.	.	?	1.6µM
CC(C)(C)c1ccc(C(=O)Nc2ccc(-c3nc4cc(Cl)ccc4o3)cc2)cc1	.	.	-	.	-	.
COc1ccc(Cn2c(SCc3ccc(C(=O)NCCc4ccccc4)cc3)nc3cccnc32)cc1	.	.	-	.	-	.
O=C(COc1ccc2ccccc2c1)NC1=NCCS1	-	?	-	-	4.78µM	4.47µM
COc1ccc(NC(=O)CCOc2ccccc2)cc1	?	4.5µM	?	-	17µM	3.2µM
Fc1ccccc1C1CC(c2ccco2)=Nc2ccccc2S1 (stereo not drawn)	?	-	.	.	21µM	-
O=C(NC(=S)Nc1ccc(NC(=O)c2cccs2)cc1)c1cc2ccccc2o1	?	-	-	-	-	-
CCN(CC)c1ccc(C=Nc2ccc(N(C)C)cc2)c(O)c1	13µM	-	-	-	8.5µM	-
CCN=c1scc(-c2ccco2)n1/N=C/c1ccc(OC)c(O)c1	.	.	?	-	5.4µM	.
Cc1ccc(NC(=O)COc2cccc(C)c2C)cc1S(=O)(=O)N1CCCCCC1	?	-	.	.	-	-
CCCN1CCN(C(=O)C2CCN(S(=O)(=O)c3ccc4c(c3)NC(=O)C(C)S4)CC2)CC1 (stereo not drawn)	-	-	.	.	-	-
O=C(COC(=O)c1cccnc1Cl)Nc1nc(-c2ccccc2)cs1	?	-	-	-	?	-
Cc1cc(C(=O)N/N=C/c2cccnc2)c(C)o1	-	-	-	-	?	-
COCC(C)n1c(C)cc(C(=O)CSc2ncccn2)c1C (stereo not drawn)	?	3.98µM	11.2µM	-	15.1µM	3.16µM
CC(c1ccco1)N(C(=O)c1ccccc1NS(=O)(=O)c1ccc(Cl)cc1)c1ccccn1 (stereo not drawn)	-	-	-	-	-	-
COc1ccc(-c2ccc(OC)c([C@H]3[C@H]4C=CC[C@@H](C)[C@@H]4C(=O)N3Cc3ccccc3)c2)cc1C	-	-	.	.	-	-
SMILES	ELG1 genotox	Rab9 promoter act	SMN2 splice up	Luc counter	FLuc counter	NPC1 promoter act
Cc1ccc(/C=N/Nc2nc(C(C)(C)C)cs2)o1	?	?	13µM	-	13µM	?
CCOC(=O)Cn1cncc1-c1ccc([N+](=O)[O-])cc1	-	?	?	-	23.9µM	-
O=C(NCc1ccccc1)C12CC3CC(CC(C3)C1)C2	-	-	-	-	-	-
CN(CC(=O)NCCc1ccc(F)cc1)Cc1cccc(Cl)c1	-	-	-	-	-	-
CCc1nc(SCC(=O)c2cccs2)c2oc3ccccc3c2n1	-	-	-	-	11µM	-
Cc1cc(Nc2ccccc2C)n2nc(Cc3ccc(Cl)cc3)nc2n1	.	.	-	.	-	.
CCOC(=O)CSc1nc2ccccc2c(=O)n1C	-	-	?	-	-	-
Cc1ccccc1OCCSCc1nc2ccccc2[nH]1	-	-	-	-	-	-
Cc1cc(S(=O)(=O)NCc2ccc(N3CCN(C)CC3)cc2)c(C)s1	-	-	.	.	-	-
COc1c(OC(C)=O)ccc(/C=C/c2ccc3cccc(OCc4ccccc4)c3n2)c1[N+](=O)[O-]	-	?	-[1.84 µM]	-	1.51µM	?
O=C(c1cccc([N+](=O)[O-])c1)N1CCOCC1	-	-	-[1.84 µM]	-	-	-
